In PubChem BioAssay (Tox21) one finds Potency and outcome data, which are given here for 14 compounds.

The nature of experiment [1]: qHTS assay for small molecules that induce genotoxicity in human embryonic kidney cells expressing luciferase-tagged ATAD5 (AID 651632). Note: nearly all actives have a fitted effect of over 15% in size. Note: potency is the fitted concentration of half-maximal effect. In a few lines: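 Cells were seeded at 2,000 per well, dosed with compound, and incubated 16 hr at 37C in 5% CO2. Luciferase activity was then quantified after a 30 min room-temperature incubation with Amplite.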
Experiment [2] can be described thus: qHTS assay for small molecule agonists of the p53 signaling pathway - cell viability (AID 651633; calls by dose curve;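 note: p53RE-bla HCT reporter cells with a stable beta-lactamase p53 reporter; series mostly up to about 83 µM; nearly all actives have a fitted effect of over 30% in size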). In a few lines:
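p53RE-bla cells, seeded at 4,000 per well and rested 5 h at 37 C/5% CO2, received compounds in DMSO for 16 h at 37 C. CellTiter-Glo was then added, and luminescence was read after 30 min at room temperature to gauge cytotoxicity.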

Experiment [3] is described as follows: qHTS assay for small molecules that induce genotoxicity in human embryonic kidney cells expressing luciferase-tagged ATAD5 - cell viability (AID 651634; calls by dose curve; note: nearly all actives have a fitted effect of over 25% in size). Put shortly: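 Cells (HEK293T, luciferase-tagged ATAD5) are seeded at 2,000 per well, dosed with compound or DMSO vehicle, and incubated 15.5 hr at 37C and 5% CO2. CellTiter-Fluor is added for 30 min before fluorescence is measured.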

A short description of experiment [4]: qHTS assay for small molecule disruptors of the mitochondrial membrane potential (AID 720635). Note: potency is the fitted concentration of half-maximal effect. In a few lines: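 HepG2 cells (2,000/well) attached overnight at 37C, then took compound for 1 hr at 37C, 5% CO2. Mito-MPS dye was added for 30 min; fluorescence was read at 490/535 nm (monomers) and 540/590 nm (aggregates).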
Experiment [5] in a line: qHTS assay to test for compound auto fluorescence at 590 nm (red) in HepG2 cells (AID 720674). In a few lines:
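Rose Bengal sodium served as the red fluorophore standard. HepG2 monolayers (overnight attachment, MEM with 10% FBS) were exposed to test compounds for 1 hr at 37 C and read at Ex 540/Em 590 nm.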

The nature of experiment [6]: qHTS assay to test for compound auto fluorescence at 535 nm (green) in HepG2 cells (AID 720675).
The nature of experiment [7]: qHTS assay to test for compound auto fluorescence at 590 nm (red) in HEK293 cells (AID 720679). Put shortly:
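Plates of HEK293 cells (10% dialyzed FBS) are treated with 23 nL compound or DMSO vehicle after a 4-5 hr attachment period, incubated overnight at 37C, and read for red fluorescence at 540/590nm.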

Experiment [8] is described as follows: qHTS assay to test for compound auto fluorescence at 460 nm (blue) in HEK293 cell free culture (AID 720681). In a few lines:
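Test compounds were pinned into cell-free culture medium (DMEM with 10% FBS) and fluorescence was read directly at Ex/Em 405/460 nm. Signals were expressed as fluorescence equivalents of triamterene, with DMSO vehicle as control.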

The nature of experiment [9]: qHTS assay to test for compound auto fluorescence at 535 nm (green) in HEK293 cell free culture (AID 720682). In a few lines: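 Read-out: 485/535 nm fluorescence intensity, calibrated against fluorescein. Medium only (DMEM + 10% FBS, no cells); test compound or DMSO vehicle added by pintool before plate reading.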
The nature of experiment [10]: qHTS assay to test for compound auto fluorescence at 590 nm (red) in HEK293 cell free culture (AID 720683). In a few lines:
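Tox21 10K library compounds were pinned into cell-free DMEM with 10% FBS and fluorescence was read at excitation 540 nm. Activity is expressed as Rose Bengal sodium equivalency.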

Experiment [11] in a line: qHTS assay to test for compound auto fluorescence at 590 nm (red) in HepG2 cell free culture (AID 720684). Put shortly:
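Readout: intrinsic compound fluorescence at 590 nm emission after 540 nm excitation, scaled to Rose Bengal sodium. Matrix was cell-free MEM with 10% FBS; DMSO vehicle wells served as control.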

Experiment [12] can be described thus: qHTS assay to test for compound auto fluorescence at 460 nm (blue) in HepG2 cell free culture (AID 720685). Put shortly:
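Cell-free plates of MEM plus 10% FBS received 23 nL compound or DMSO vehicle; blue-channel (405/460 nm) intensity scored against triamterene as reference fluorophore.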

Experiment [13] can be described thus: qHTS assay to test for compound auto fluorescence at 535 nm (green) in HepG2 cell free culture (AID 720686).
A short description of experiment [14]: qHTS assay to test for compound auto fluorescence at 460 nm (blue) in HepG2 cells (AID 720687). In a few lines: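 Cells (2,000/well in MEM with 10% FBS) attached overnight at 37 C, then were exposed to compound or DMSO for 1 hr at 37 C, 5% CO2. Fluorescence read at Ex/Em 405/460 nm, expressed as triamterene-equivalent signal.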
Experiment [15] deals with Glucocorticoid receptor (Homo sapiens) (UniProt P04150). As to the kind of experiment: qHTS assay to identify small molecule agonists of the glucocorticoid receptor (GR) signaling pathway (AID 720691; active = well fitted activation curve with a large enough effect in the signal ratio in the repeat runs, not every such curve was filed as active; the % refers to the signal ratio). Put shortly: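 Steps: seed GR-bla HeLa cells, incubate 4 h at 37 C/5% CO2; pin-transfer DMSO-dissolved compounds; incubate 18 h at 37 C; add LiveBLAzer B/G FRET substrate; after 2 h at room temperature, measure fluorescence.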

Experiment [16] shares this target. The experiment can be described thus: qHTS assay to identify small molecule antagonists of the glucocorticoid receptor (GR) signaling pathway (AID 720692; active = well fitted inhibition curve with a large enough effect in the signal ratio in the repeat runs, not every such curve was filed as active; the % refers to the signal ratio). Put shortly: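 Antagonism was scored as loss of dexamethasone-driven (5 nM final) reporter signal in HeLa cells bearing a glucocorticoid response element–beta-lactamase construct, after 18 h compound exposure at 37 C and 2 h FRET substrate loading.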

Experiment [17] can be described thus: qHTS assay to test for compound auto fluorescence at 460 nm (blue) in HEK293 cells (AID 720678). Put shortly:
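After cell attachment (4-5 hr, 37C), compounds were pinned onto HEK293 monolayers in 10% dialyzed FBS medium. The blue channel (405/460 nm) was read following overnight culture. Equivalency was calculated against triamterene.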

A short description of experiment [18]: qHTS assay to test for compound auto fluorescence at 535 nm (green) in HEK293 cells (AID 720680).
Experiment [19] in a line: qHTS assay for small molecule disruptors of the mitochondrial membrane potential - cell viability (AID 720634; calls by dose curve;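 note: human HepG2 liver cancer cells; series mostly up to about 83 µM; nearly all actives have a fitted effect of over 20% in size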). Put shortly:
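Cytotoxicity was measured by ATP quantitation in HepG2 wells that had first been treated with compound for 1 hr and stained with m-MPI dye; CellTiter-Glo incubation was 30 min at room temperature.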

A number with no mark means an inactive call. Results filed as inconclusive are left out. Active and inactive are the calls of the source. Unless noted, calls come from the whole dose curve; as a rule, active = well fitted curve in the direction sought with a large enough effect in the repeat runs; inconclusive = weak or mixed curves; inactive = no such curve, though single readings can be large; an effect the other way counts as inactive or inconclusive.

Glucocorticoid receptor (Homo sapiens), sequence (P04150 whole entry, looked up): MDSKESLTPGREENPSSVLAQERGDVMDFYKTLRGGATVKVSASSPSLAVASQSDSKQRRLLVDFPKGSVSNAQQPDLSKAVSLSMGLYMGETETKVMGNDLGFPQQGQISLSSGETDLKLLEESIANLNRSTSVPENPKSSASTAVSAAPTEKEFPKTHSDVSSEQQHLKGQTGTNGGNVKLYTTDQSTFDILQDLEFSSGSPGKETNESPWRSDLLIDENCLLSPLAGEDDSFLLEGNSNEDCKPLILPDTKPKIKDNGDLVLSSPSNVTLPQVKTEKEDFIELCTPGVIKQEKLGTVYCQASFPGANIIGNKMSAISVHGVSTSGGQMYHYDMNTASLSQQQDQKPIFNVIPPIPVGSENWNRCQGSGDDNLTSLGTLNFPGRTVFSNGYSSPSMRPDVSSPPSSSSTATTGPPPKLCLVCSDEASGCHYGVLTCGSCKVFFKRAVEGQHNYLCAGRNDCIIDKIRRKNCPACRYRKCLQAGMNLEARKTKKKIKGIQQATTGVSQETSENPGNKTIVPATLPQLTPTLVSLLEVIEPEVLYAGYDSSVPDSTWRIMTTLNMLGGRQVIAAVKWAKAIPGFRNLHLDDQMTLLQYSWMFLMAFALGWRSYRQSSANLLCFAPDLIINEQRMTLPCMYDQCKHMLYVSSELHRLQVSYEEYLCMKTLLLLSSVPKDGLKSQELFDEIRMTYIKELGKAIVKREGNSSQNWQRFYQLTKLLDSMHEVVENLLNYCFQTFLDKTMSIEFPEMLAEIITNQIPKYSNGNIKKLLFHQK

As for `C[C@@H]1CN(c2c(F)c(F)c3c(=O)c(C(=O)O)cn(C4CC4)c3c2F)C[C@H](C)N1`, the Potency result in [1], in experiment [2], in [3], in experiment [4], in [15] and in experiment [16] was “inactive” each time. For the same compound, the call in experiment [5], in experiment [6], in experiment [7], in experiment [8], in [9] and in experiment [10] was inactive. In addition, the result in experiment [11], in experiment [12], in [13] and in experiment [14] was inactive.

Consider `CCCCNCCCC`, for which the Potency entry in [1], in experiment [2], in [3], in experiment [15] and in [16] was “inactive” in each case. Moreover, the compound was classed as inactive in [5], in experiment [6], in experiment [17], in experiment [7], in experiment [18] and in [8]. Also, the compound was classed as inactive in experiment [9], in experiment [10], in [11], in experiment [12], in experiment [13] and in experiment [14].

For `CCN(CC)C(=O)N(CC)CC`, the Potency result in [1], in experiment [2], in experiment [3], in experiment [4], in [15] and in [16] was “inactive” each time. The call in [5], in [6], in experiment [17], in [18], in experiment [8] and in [9] was inactive. Further, the compound was classed as inactive in [11], in experiment [12] and in experiment [13].

Regarding `COC(C)CCO` (centres undefined), the Potency result in experiment [1], in experiment [2] and in [3] was “inactive” in each case. Besides, the call in experiment [5], in experiment [6], in [17], in experiment [7], in experiment [18] and in experiment [8] was inactive. In addition, the result in experiment [9], in experiment [10], in experiment [12], in experiment [13] and in experiment [14] was inactive.

Take `CCOc1ccc(NS(=O)(=O)c2ccc(N)cc2)nn1`: the Potency result in [1], in experiment [2], in experiment [19], in experiment [4], in experiment [15] and in [16] was “inactive” throughout. In addition, the call in [6], in experiment [17], in experiment [7], in experiment [18], in experiment [8] and in experiment [9] was inactive. In addition, the compound was called inactive in experiment [10], in [11], in experiment [12], in experiment [13] and in experiment [14].

Consider `Nc1ccc(Oc2ccc(N)c(N)c2)cc1`, for which the Potency in experiment [1] is 30.6 µM (active); in experiment [4], 17.2 µM (active). Further, the Potency entry in [2], in [3] and in experiment [15] was “inactive” in each case. For the same compound, the call in experiment [6], in [17], in experiment [18], in [9], in experiment [10] and in experiment [11] was inactive. The compound was classed as inactive in experiment [12] and in experiment [13].

On to `COC(=O)c1ccc(OC)cc1`, for which the Potency entry in experiment [1], in [2], in experiment [3], in experiment [4], in [15] and in experiment [16] was “inactive” each time. The compound was classed as inactive in experiment [5], in experiment [6], in experiment [17], in [7], in [18] and in experiment [8]. In addition, the compound was called inactive in [9], in [10], in experiment [11], in experiment [12], in [13] and in experiment [14].

`CCN(CC)CC1CCCCN1CC(=O)N1c2ccccc2C(=O)Nc2cccnc21` (centres undefined): the Potency result in [1], in experiment [3], in experiment [19] and in experiment [4] was “inactive” each time. The outcome in experiment [6], in [17], in experiment [7], in experiment [18], in experiment [8] and in experiment [9] was inactive. The compound was called inactive in experiment [10], in [11], in experiment [12], in [13] and in [14].

In the case of `NC1=NCC2c3ccccc3Cc3ccccc3N12` (centres undefined), the Potency result in experiment [2], in experiment [3], in [19], in experiment [4], in experiment [15] and in experiment [16] was “inactive” throughout. Also, the call in experiment [5], in [6], in experiment [17], in [7], in [18] and in [8] was inactive. Also, the outcome in experiment [9], in experiment [10], in experiment [11], in experiment [12], in experiment [13] and in experiment [14] was inactive.

`OCCN1CCN(CCO)CC1`: the Potency result in experiment [1], in experiment [3], in experiment [19] and in [15] was “inactive” each time. Further, the compound was called inactive in [5], in [6], in experiment [7], in [18], in experiment [9] and in [10]. The compound was called inactive in [12], in experiment [13] and in experiment [14].

Take `CCCCCCOc1ccc(N)cc1`: the Potency entry in [3], in experiment [19] and in experiment [15] was “inactive” in each case. Further, the call in [5], in experiment [6], in [17], in [7], in experiment [18] and in [8] was inactive. The compound was called inactive in experiment [9], in experiment [10], in experiment [11], in experiment [12], in experiment [13] and in [14].

Consider `O=C(O[C@@H](C(=O)O)[C@@H](OC(=O)c1ccccc1)C(=O)O)c1ccccc1`, for which the Potency result in experiment [1], in [3], in experiment [19], in experiment [4], in experiment [15] and in [16] was “inactive” each time. Besides, the result in experiment [6], in experiment [17], in [7], in experiment [18], in experiment [8] and in experiment [9] was inactive. Further, the compound was classed as inactive in experiment [10], in [11], in experiment [12], in experiment [13] and in experiment [14].

In the case of `C1CCOC1`, the result in experiment [5], in [6], in [7], in experiment [18], in experiment [8] and in experiment [9] was inactive. Moreover, the compound was classed as inactive in experiment [11], in [12] and in experiment [13]. The Potency result in experiment [15] and in [16] was “inactive” throughout.

On to `Cc1cc2nc(N)sc2cc1C`, for which the Potency result in [2], in experiment [3], in experiment [19] and in experiment [16] was “inactive” each time. The Potency in experiment [4] was 49 µM (active). Further, the compound was called inactive in [5], in experiment [6], in experiment [17], in experiment [7], in [8] and in experiment [9]. For the same compound, the compound was called inactive in [11], in [12], in experiment [13] and in experiment [14].
